Experimental findings from PubChem BioAssay are described below.

The test system of this assay is Plasmodium falciparum Sir2 (PF13_0152, Sir2A). The experiment in a line: Plasmodium falciparum Sir2A binding compounds – biochemical, small-molecule microarray, 635 nm fluorescence, primary screen (AID 1098).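 Further: score merges spot fluorescence intensity with its signal-to-noise ratio.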 The conditions noted are these: fluorescence 635 nm, higher = more signal.
`CCOC(=O)C[C@H]1[C@H](OC(=O)c2cc3ccccc3oc2=O)[C@@H](NC(=O)c2ccc3ccccc3n2)c2cc(OCCCO)ccc2N1C(=O)c1ccc2ccccc2n1`: the composite z-score worked out at 0.522.

For the molecule `CN1C(=O)C2C=CC(C(O)C3CCCCC3)N(N(c3ccccc3)c3ccccc3)C2C1=O` (stereo unspecified), the composite z-score was -0.941.

Turning to `COc1ccccc1CN1C(=O)c2ccccc2[C@@H](C(=O)NCC(C)C)[C@@H]1c1ccc(CO)cc1`, the composite z-score came to 1.05.

`COC(=O)[C@@]1(Cc2ccccc2)[C@H]2c3cc(C(=O)N(C)C)n(Cc4ccc(O)c(OC)c4)c3C[C@H]2CN1C(=O)c1ccccc1` registered a composite z-score of 1.37.

Regarding `CCOC(=O)C[C@H]1[C@H](OC(=O)c2ccccc2-c2ccccc2)[C@@H](NC(=O)c2ccccc2)c2cc(OCCCO)ccc2N1C(=O)Cc1ccc(OC)cc1`, the composite z-score came to 0.0521.

In the case of `CCC[C@@H]1C[C@@]1(CCC)[C@@H](NC(=O)c1ccco1)c1ccc(Cl)cc1`, the composite z-score was -0.585.

`CN(C)CCCN1C(=O)[C@@]2(Cc3ccccc31)c1ccccc1C(=O)N(Cc1ccccc1)[C@H]2c1ccc(CO)cc1` yielded a composite z-score of 0.74.

Take `O=C(NCc1ccccc1)[C@]1(Cc2ccccc2)N=C(c2ccc(OCCCO)cc2)O[C@@H]1c1ccccc1`: the composite z-score is -0.0602.

`O=C1c2ccccc2[C@](Cc2ccccc2I)(C(=O)NC2CC2)[C@H](c2ccc(CO)cc2)N1Cc1ccccc1Cl` came in with a composite z-score of 0.453.

Take `C=C(C(=O)CC[C@H](OC(=O)c1cccnc1)c1ccc(OCCO)cc1)C(C)C`: the composite z-score was 1.56.

On to `COCCOC(=O)N1C(=O)[C@@]2(c3cc(C#CCCO)ccc31)[C@H](C(=O)N1CCc3cc(OC)c(OC)cc3C1)[C@H]1C(=O)O[C@H](c3ccccc3)[C@H](c3ccccc3)N1[C@@H]2c1ccc(OCCO)cc1`, for which the composite z-score turned out to be 1.19.

`C[N+](C)(C)CCCC[C@@H]1NC(=O)[C@H]2C[C@@H](C(=O)NCCCCCCN)[C@@H](c3cccc(OCCO)c3)N2C1=O` had a composite z-score of 1.56.

In the case of `COC(=O)C(CC#Cc1ccc2c(c1)[C@]1(C(=O)N2)[C@H](c2ccc(O)cc2)N2[C@H](c3ccccc3)[C@H](c3ccccc3)OC(=O)[C@H]2[C@@H]1C(N)=O)C(=O)OC`, the composite z-score is -0.532.

`CN(C)C(=O)[C@@]1(CCC(=O)OC(C)(C)C)N=C(c2ccc(OCCCO)cc2)O[C@H]1c1ccccc1N=[N+]=[N-]`: the composite z-score was determined as 1.33.

`CCOC(=O)C[C@H]1[C@H](OC(=O)Cc2ccc3c(c2)OCO3)[C@@H](NC(=O)c2ccccc2)c2cc(OCCCO)ccc2N1C(=O)c1ccc2ccccc2n1` displayed a composite z-score of 0.347.

`O=[N+]([O-])c1ccc(C[n+]2ccc(-c3ccc(CO)cc3)cc2)o1` yielded a composite z-score of 1.2.

In turn, `NC(=O)[C@H]1[C@@H]2C(=O)O[C@@H](c3ccccc3)[C@@H](c3ccccc3)N2[C@@H](c2ccc(O)cc2)[C@]12C(=O)Nc1ccc(C#CC3(O)CCCCCC3)cc12` registered a composite z-score of 1.37.

Molecule `CN(C)C(=O)[C@@]1(Cc2ccccc2N=[N+]=[N-])N=C(c2ccc(OCCCO)cc2)O[C@H]1c1ccccc1N=[N+]=[N-]` had a composite z-score of 0.974.

Turning to `NC(=O)NCC#Cc1ccc2c(c1)[C@]1(C(=O)N2)[C@H](c2ccc(O)cc2)N2[C@H](c3ccccc3)[C@H](c3ccccc3)OC(=O)[C@H]2[C@@H]1C(N)=O`, the composite z-score amounted to 0.855.

`NC(=O)NCC#Cc1ccc2c(c1)[C@]1(C(=O)N2)[C@H](c2ccc(OCCO)cc2)N2[C@H](c3ccccc3)[C@H](c3ccccc3)OC(=O)[C@H]2[C@@H]1C(=O)N1CCN(c2ncccn2)CC1` registered a composite z-score of 0.664.

For `O=C1N(Cc2ccccc2)c2ccccc2[C@H]2OC(c3ccc(OCCCO)cc3)=N[C@@]12CCS(=O)(=O)c1ccccc1`, the composite z-score came out at 0.703.

Regarding `COCC(=C=CC[C@@H](O)c1ccccc1OCCO)C[C@@H](O)c1ccccn1`, the composite z-score is 0.378.

Consider `COc1ccc(C#Cc2ccc3c(c2)[C@]2(C(=O)N3)[C@H](c3ccc(OCCO)cc3)N3[C@H](c4ccccc4)[C@H](c4ccccc4)OC(=O)[C@H]3[C@@H]2C(=O)N2CCN(c3ncccn3)CC2)cc1`, for which the composite z-score amounted to 1.12.

Consider `COc1ccc(C(=O)Nc2ccc3c(c2)[C@]2(O[C@@H](CCO)[C@H]([Si](C)(C)c4ccc(OC)cc4)[C@H]2C)C(=O)N3Cc2ccccc2)cc1`, for which the composite z-score is 0.663.

Molecule `CC(C)C[C@@H]1NC(=O)[C@@]23C(=O)N[C@@H](Cc4ccccc4)C2[C@H](C)[C@@]2(C)O[C@H]2C3/C=C/C/C=C\CNC(=O)[C@@H]2CCCN2C1=O` (stereo partly specified) gave a composite z-score of 0.324.

Molecule `Cc1cc(C)c(C(O)C2C=CC3C(=O)N(c4ccccc4)C(=O)C3N2Nc2ccc([N+](=O)[O-])cc2)c(C)c1` (stereo unspecified) gave a composite z-score of 1.55.
